Assay results as given in PubChem BioAssay (EPA / NIEHS).
Results filed as inconclusive are left out. Calls of active or inactive are those of the source. Rule for the calls: active = hit-call score of the fitted dose curve at least 0.9, where 1 is the maximum; inconclusive = response in the unintended direction; inactive = score below 0.9.

Assay: ATG_M_32_TRANS: Attagene TRANS-FACTORIAL HepG2 Assay for M32 Transcription Factor (Internal Marker) (AID 2282984)
Conditions: HepG2 Attagene TRANS M32 internal marker reporter
Protocol: ATG_TRANS is a cell-based, multiplexed-readout assay that uses HepG2, a human liver cell line, with measurements taken at 24 hours after chemical dosing in a 24-well plate.ATG_M_32_TRANS is one of 30 assay component(s) measured or calculated from the ATG_TRANS assay. It is designed to make measurements of mRNA induction, a form of inducible reporter, as detected with fluorescence intensity signals by Reverse transcription polymerase chain reaction (RT-PCR) and Capillary electrophoresis technology.Data from the assay component ATG_M_32_TRANS was analyzed into 1 assay endpoint. This assay endpoint, ATG_M_32_TRANS, was analyzed in the positive analysis fitting direction relative to DMSO as the negative control and baseline of activity. Using a type of inducible reporter, measures of mRNA for gain-of-signal activity can be used to understand the background control at the transcription factor-level as they relate to the gene . Furthermore, this assay endpoint can be referred to as a secondary readout, because this assay has produced multiple assay endpoints where this one serves a background control function. To generalize the intended target to other relatable targets, this assay endpoint is annotated to the background measurement intended target family, where the subfamily is internal marker.
Human liver HepG2 cells are transiently transfected with multiple reporter transcription units (MRTUs) in 6-well plates using FuGene 6 reagent (Roche; 3 ml FuGene/1 mg DNA). The MRTU constructs are regulated by a cis-regulating element (promoter). […] A major difference between the CIS and TRANS system is that in CIS activities of endogenous TFs are measured, whereas the TRANS assay evaluates changes in activities of exogenous, chimeric NR-Gal4 proteins. […] At the end of 24 hour incubation, total RNA was isolated using TriZol reagent (Invitrogen). The isolated RNA is then reverse-transcribed using oligo(dT) primer and Mo-MLV reverse transcriptase (Invitrogen) with DNAse I (Ambion) treatment for 30 min. The one-tenth of the produced cDNA was amplified by PCR using Taq DNA polymerase (Invitrogen) and two reporter sequence-specific primers. The PCR products were fluorescently labeled by primer extension with 6-arboxyfluorescein (6-FAM) 5'-labeled reporter sequence-specific primer (2 min at 95 C, 20 s at 68 C and 10 min at 72 C) and these products were digested with 5U of HpaI (New England Biolabs) for 2h at 37 C. The fragments were purified using Qiaquick PCR columns (Qiagen), analyzed on an ABI 3130xL genetic analyzer (Applied Biosystems) with peak positions identified by using a set of X-rhodamine (ROX)-labeled MapMarker1000 molecular weight standards (BioVentures). The raw capillary electrophoresis data was processed using Attagraph software (Attagene).

Q: Which outcome does the source give for `C/C=C(\C)C(=O)OC/C=C(\C)CCC=C(C)C` here?
A: inactive

Q: Which outcome does the source give for `CC(=O)CCC=C(C)CCC=C(C)C` here?
A: inactive

Q: Which outcome does the source give for `CCOC(=O)CCCCCCCCC(=O)OCC` here?
A: inactive

Q: For `CCCCCCCCSCc1cc(C)c(O)c(CSCCCCCCCC)c1`, which outcome is on record?
A: inactive

Q: Which outcome does the source give for `O=C1CCC(=O)N1` here?
A: inactive

Q: Which outcome does the source give for `CC1COC(=O)O1` (stereo not given) here?
A: inactive

Q: For `CCCC1CCOC(C)S1` (stereo not given), which outcome is on record?
A: inactive

Q: With `CN(C)c1ccc(C=O)cc1` as the molecule, how does the outcome read?
A: inactive

Q: With `CCOCC(C)O` (stereo not given) as the molecule, how does the outcome read?
A: inactive

Q: For `C=C1CC/C=C(\C)CC[C@@H]2[C@@H]1CC2(C)C`, which outcome is on record?
A: inactive

Q: For `CN(C)CCC=C1c2ccccc2CCc2ccccc21`, which outcome is on record?
A: inactive

Q: Which outcome does the source give for `O=c1cc[nH]cc1` here?
A: inactive

Q: For `c1ccc(OCCOc2ccccc2)cc1`, which outcome is on record?
A: inactive

Q: For `[Cu+]`, which outcome is on record?
A: inactive

Q: Which outcome does the source give for `Cc1cc(O)c(C)c(C)c1O` here?
A: inactive

Q: For `CCCCCCCCCO`, which outcome is on record?
A: inactive

Q: For `OCCCO`, which outcome is on record?
A: inactive

Q: For `NCCN1CCNCC1`, which outcome is on record?
A: inactive

Q: Which outcome does the source give for `CC(CO)c1ccccc1` (stereo not given) here?
A: inactive

Q: For `O=C(O)c1ccco1`, which outcome is on record?
A: inactive

Q: Which outcome does the source give for `CC(CCO)CC(C)(C)C` (stereo not given) here?
A: inactive

Q: Which outcome does the source give for `CCCCCCCCOC(=O)c1ccc(O)cc1` here?
A: inactive

Q: Which outcome does the source give for `O=C(c1ccc(OCCN2CCCCC2)cc1)c1c(-c2ccc(O)cc2)sc2cc(O)ccc12` here?
A: inactive

Q: With `CC(C)OB(OC(C)C)OC(C)C` as the molecule, how does the outcome read?
A: inactive

Q: Which outcome does the source give for `CCCCCCOc1ccc(O)cc1` here?
A: inactive

Q: Which outcome does the source give for `NC(=O)c1cccnc1` here?
A: inactive

Q: With `O=C(C=Cc1ccccc1)OCCCc1ccccc1` as the molecule, how does the outcome read?
A: inactive

Q: For `NC(N)=S`, which outcome is on record?
A: inactive

Q: With `CC(=O)OC/C=C(C)/C=C/C=C(C)/C=C/C1=C(C)CCCC1(C)C` as the molecule, how does the outcome read?
A: inactive

Q: Which outcome does the source give for `CCCCCc1cccc(=O)o1` here?
A: inactive

Q: For `CC(=O)c1cccnc1`, which outcome is on record?
A: inactive

Q: Which outcome does the source give for `c1ccc(Cc2ccccc2)cc1` here?
A: inactive

Q: For `CCCCCCCCOS(=O)(=O)O`, which outcome is on record?
A: inactive

Q: Which outcome does the source give for `CC(CO)(CO)[N+](=O)[O-]` here?
A: inactive

Q: Which outcome does the source give for `CC(=O)CCc1ccc(O)cc1` here?
A: inactive

Q: With `[O-]/[N+](=N\O)c1ccccc1` as the molecule, how does the outcome read?
A: inactive

Q: For `CC(=O)C1=C(C)[C@@H]2C[C@@]3(C1)[C@H](C)CC[C@H]3C2(C)C`, which outcome is on record?
A: inactive

Q: Which outcome does the source give for `O=Cc1ccccc1O` here?
A: inactive

Q: For `CC/C=C\CCCCO`, which outcome is on record?
A: inactive

Q: With `CCCCCCCCCCCCOC(C)=O` as the molecule, how does the outcome read?
A: inactive
